Shown are actives, neighbours in structure and some others; about 3.1% of the full set was active somewhere.
TexasRed fluor – counter-screen for TRb-SRC2 inhibitors: fluorescence interference; TRb/SRC2 Texas Red total fluorescence interference; Potency, µM (doses to about 106 µM), for the others: at the top dose fluorescence change, negative = quenching; actives 0.29% (n = 280,000); AID 1479; active means well fitted curve in either direction with a large enough effect; inconclusive means small, poorly fitted or top-dose-only effect
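Human TRβ ligand-binding domain (0.6 uM) and Texas Red SRC2 peptide (20 nM) in Tris buffer with 1 uM T3 and 5% DMSO were incubated with pinned compound for 5 hr at ambient temperature. Total fluorescence was computed as S + 2P (555/632 nm).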
TRb SRC2 PPI – disrupts binding of human TR beta to SRC2; P10828; TRbeta-SRC2 peptide binding, fluorescence polarization; receptor liganded with 1 µM T3; Potency, µM (doses to about 106 µM), without a hit: at the highest dose activity change, negative = inhibition, hits mostly inhibitors; actives 0.065% (n = 280,000); AID 1469;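 further: plate controls were bound peptide for no effect and peptide without receptor for full effect; nearly all actives have a fitted effect of over 50% in size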
Target sequence (P10828 whole entry, looked up): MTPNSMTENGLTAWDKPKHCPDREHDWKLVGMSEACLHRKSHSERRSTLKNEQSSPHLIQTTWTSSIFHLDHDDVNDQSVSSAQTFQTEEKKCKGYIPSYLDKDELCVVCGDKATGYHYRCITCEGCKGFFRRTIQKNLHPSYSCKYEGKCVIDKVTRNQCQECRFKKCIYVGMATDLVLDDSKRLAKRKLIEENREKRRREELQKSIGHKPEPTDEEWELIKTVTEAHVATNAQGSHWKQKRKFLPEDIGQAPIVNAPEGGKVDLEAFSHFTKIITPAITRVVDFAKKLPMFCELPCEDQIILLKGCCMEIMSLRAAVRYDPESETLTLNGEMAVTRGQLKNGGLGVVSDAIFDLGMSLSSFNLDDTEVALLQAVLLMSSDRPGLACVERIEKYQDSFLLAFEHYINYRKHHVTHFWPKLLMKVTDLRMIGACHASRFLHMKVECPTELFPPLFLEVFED
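Human TRb ligand-binding domain (0.6 uM) is mixed with 20 nM Texas Red SRC2 peptide and 1 uM T3; after compound addition and 5 hr at ambient temperature, polarization is measured and normalized to unbound and bound controls.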
Tau fluor counter – counter-screen for tau fibril formation inhibitors; actives 0.93% (n = 280,000); tau K18 P301L Alexa594 fluorescence, heparin fibrillization; Potency, µM (doses to about 57.7 µM), for the others: at the highest dose activity change, negative = decrease; further: nearly all actives have a fitted effect of over 55% in size
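Human tau K18 P301L (15 uM unlabeled, 0.24 uM Alexa 594-labeled) in 100 mM sodium acetate pH 7 with 20 uM heparin, 6 hr at 37 C. ThT 30 uM added, 1 hr ambient; Alexa 594 FP and total fluorescence read at 555/632 nm.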
Tau fibril FP – tau fibrillization inhibition (FP); K18 P301L tau heparin fibrillization, Alexa594 FP, 6 h; actives 0.39% (n = 280,000); P10636; Potency, µM (doses to about 57.7 µM), inactives show top-dose activity, negative = inhibition, usual class: inhibitors; further: nearly all actives have a fitted effect of over 55% in size
Target sequence (P10636 561-689 P618L limits assumed): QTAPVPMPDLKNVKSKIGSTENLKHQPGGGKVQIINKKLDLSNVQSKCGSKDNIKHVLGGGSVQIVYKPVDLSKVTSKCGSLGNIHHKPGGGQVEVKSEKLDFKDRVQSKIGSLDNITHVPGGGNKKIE
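Human tau K18 […] P301L fragment, 15 uM unlabeled plus 0.24 uM Alexa 594-labeled tau (final), with compound and 20 uM heparin in 100 mM sodium acetate pH 7; 6 hr at 37 C, then Alexa 594 FP read.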
GoLoco inh red – RGS12 GoLoco-Gai1 interaction inhibition; actives 0.44% (n = 230,000); P63096; Potency, µM (doses to about 61.6 µM), for the others: at the top dose activity, negative = inhibition, usual class: inhibitors; Gai1:RGS12 GoLoco peptide FP, rhodamine, 10 min; active means well fitted inhibition curve with a large enough effect, not every such curve was filed as active; inactive means no such curve, though single readings can be large or run the other way; further: nearly all actives have a fitted effect of over 30% in size
Tau ThT inhib – inhibitors of human tau fibril formation, thioflavin T binding. recombinant tau K18 P301L (four-repeat tau fragment), heparin-induced fibrillization, ThT fluorescence. AID 1460. actives 2.1% (n = 270,000). Potency, µM (series often up to 57.4 µM), inactives show at the highest dose activity, negative = inhibition, actives largely listed as inhibitors; further: nearly all actives have a fitted effect of over 55% in size
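K18 P301L tau (15 uM + 0.24 uM Alexa 594-tagged), heparin 20 uM, NaOAc pH 7, 6 h 37 C; ThT 30 uM, 1 h RT, ex 450/em 510 nm.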
Active calls of the source: *; [ ] = dose if it differs, or a comment. Unless noted, the call rests on the fitted dose curve; in most records, active means well fitted curve in the direction sought with a large enough effect; inconclusive means small, poorly fitted or top-dose-only effect, or another doubt; inactive means no such curve, though single readings can be large; an effect the other way counts as inactive or inconclusive. Unless noted, on the % scale 0 is the no-effect control and ±100 the full control effect; potency means the concentration at half of the fitted maximal effect.

What do the screens show for `CS(=O)(=O)c1ccc2c(c1)sc1nc(=O)c(/C=C3/C=CC(=O)C(O)=C3)c(N)n12`?
TexasRed fluor: -22%; TRb SRC2 PPI: 0%; Tau fluor counter: inconclusive; Tau fibril FP: -2%; GoLoco inh red: 78%; Tau ThT inhib: 4µM*

How did O=C(N/N=C/c1ccc(O)c2ncccc12)c1cccc(Br)c1 do in these assays?
TexasRed fluor: -4%; TRb SRC2 PPI: -5%; Tau fluor counter: inconclusive; Tau fibril FP: 14%; GoLoco inh red: 13%; Tau ThT inhib: 6.3µM*

Results for Cc1ccc(NC(=O)C(=O)c2c(-c3ccccc3)cc3ccccn23)cc1S(=O)(=O)N1CCOCC1 ?
TexasRed fluor: 1%; TRb SRC2 PPI: 8%; Tau fluor counter: inconclusive; Tau fibril FP: -2%; GoLoco inh red: 19%; Tau ThT inhib: inconclusive

Results for Cn1c(COc2ccc(Br)cc2)nnc1SC1CCc2ccccc2C1=O (centres undefined) ?
TexasRed fluor: inconclusive; TRb SRC2 PPI: -2%; Tau fluor counter: inconclusive; Tau fibril FP: inconclusive; GoLoco inh red: -5%; Tau ThT inhib: 32µM*

How did CC1CC(=O)Nc2ccccc2N1S(=O)(=O)c1cccc(F)c1 (centres undefined) do in these assays?
TexasRed fluor: 1%; TRb SRC2 PPI: -5%; Tau fluor counter: -8%; Tau fibril FP: 9%; GoLoco inh red: -3%; Tau ThT inhib: -4%

How did CC12CCC3C(CC3(C)C)C(C)(CCC1=O)O2 (centres undefined) do in these assays?
TexasRed fluor: -4%; TRb SRC2 PPI: 0%; Tau fluor counter: -3%; Tau fibril FP: -10%; GoLoco inh red: -1%; Tau ThT inhib: 1%

What do the screens show for `O=C(Nc1cc(Sc2nc3ccccc3s2)cc([N+](=O)[O-])c1)c1ccccc1`?
TexasRed fluor: -18%; TRb SRC2 PPI: 3%; Tau fluor counter: 4µM*[quencher]; Tau fibril FP: 5%; GoLoco inh red: 4%; Tau ThT inhib: 0%

Results for COc1cc(S(=O)(=O)NCCc2c(C)[nH]c3ccccc23)c(C)cc1C ?
TexasRed fluor: 2%; TRb SRC2 PPI: -4%; Tau fluor counter: 13µM*[quencher]; Tau fibril FP: inconclusive; Tau ThT inhib: inconclusive

What do the screens show for `O=C(O)c1ccc(N/N=C/c2ccc(OC(=O)c3cccc(Cl)c3)cc2)cc1`?
TexasRed fluor: -7%; TRb SRC2 PPI: 12%; Tau fluor counter: inconclusive; Tau fibril FP: inconclusive; GoLoco inh red: -2%; Tau ThT inhib: 13µM*

What do the screens show for `O=C(Cc1cccs1)NCCc1csc(-c2ccccc2)n1`?
TexasRed fluor: -1%; TRb SRC2 PPI: 1%; Tau fluor counter: -18%; Tau fibril FP: 5%; GoLoco inh red: 24%; Tau ThT inhib: -15%

How did CN(C)CCCN(C(=O)c1cccs1)c1nc(-c2ccccc2)cs1 do in these assays?
TexasRed fluor: 0%; TRb SRC2 PPI: -3%; Tau fluor counter: -21%; Tau fibril FP: -11%; GoLoco inh red: 1%; Tau ThT inhib: -17%

Results for Cc1cccc(NCCC(=O)c2ccc([N+](=O)[O-])cc2)c1C ?
TexasRed fluor: 0%; TRb SRC2 PPI: -10%; Tau fluor counter: 8.9µM*[quencher]; Tau fibril FP: 2%; GoLoco inh red: 6%; Tau ThT inhib: inconclusive

What do the screens show for `O=C(Nc1cccc(C(F)(F)F)c1)Nc1ccc(N2CCCC2)c(S(=O)(=O)Nc2ccccc2Cl)c1`?
TexasRed fluor: 1%; TRb SRC2 PPI: 5%; Tau fluor counter: 2.5µM*[quencher]; Tau fibril FP: inconclusive; GoLoco inh red: 2%; Tau ThT inhib: inconclusive

What do the screens show for `CC(C)c1ccc(NC(=O)CCS(=O)(=O)c2ccc(Br)s2)cc1`?
TexasRed fluor: 28µM*[quencher]; TRb SRC2 PPI: inconclusive; Tau fluor counter: -29%; Tau fibril FP: 0%; Tau ThT inhib: -6%

How did CCOC(=O)c1ccc(NC(=O)CCS(=O)(=O)c2ccc(Br)s2)cc1 do in these assays?
TexasRed fluor: 2%; TRb SRC2 PPI: 1%; Tau fluor counter: -17%; Tau fibril FP: -3%; GoLoco inh red: 10%; Tau ThT inhib: -3%

How did Cc1ccc2nc(-c3c[nH]c4ccccc34)c(Nc3ccccc3)n2c1 do in these assays?
TexasRed fluor: inconclusive; TRb SRC2 PPI: -5%; Tau fluor counter: inconclusive; Tau fibril FP: 2%; Tau ThT inhib: -7%

What do the screens show for `Cc1ccc(Cl)cc1Nc1nc(-c2sc(NC(=O)c3ccco3)nc2C)cs1`?
TexasRed fluor: 7%; TRb SRC2 PPI: 0%; Tau fluor counter: inconclusive; Tau fibril FP: -1%; GoLoco inh red: 32%; Tau ThT inhib: inconclusive

What do the screens show for `O=C(Nc1ccc(Nc2ccccc2)cc1)c1ccc(Br)o1`?
TexasRed fluor: -5%; TRb SRC2 PPI: -15%; Tau fluor counter: 14µM*[quencher]; Tau fibril FP: inconclusive; GoLoco inh red: -3%; Tau ThT inhib: 8.9µM*

How did CC(=O)OCC(=O)Nc1ccc(N=Nc2ccccc2)cc1 do in these assays?
TexasRed fluor: 2%; TRb SRC2 PPI: 0%; Tau fluor counter: -22%; Tau fibril FP: 3%; GoLoco inh red: 7%; Tau ThT inhib: 8.9µM*

How did C=C(C)C(=O)OCC1CN2C(CCC(C)C2c2ccc(Br)cc2)C(=O)O1 (centres undefined) do in these assays?
TexasRed fluor: 0%[11.2 µM]; TRb SRC2 PPI: 4%[11.2 µM]; Tau fluor counter: -6%[11.6 µM]; Tau fibril FP: 6%[11.6 µM]; Tau ThT inhib: -6%[11.5 µM]

What do the screens show for `N#C/C(=C\c1ccc(N2CCOCC2)o1)c1ccccc1`?
TexasRed fluor: inconclusive; TRb SRC2 PPI: -17%; Tau fluor counter: inconclusive; Tau fibril FP: inconclusive; GoLoco inh red: 7.1µM*; Tau ThT inhib: 14µM*

How did CCCCC(=O)OCc1cc(=O)n2nc(C3CC3)sc2n1 do in these assays?
TexasRed fluor: -46%; TRb SRC2 PPI: -6%; Tau fluor counter: -8%; Tau fibril FP: 1%; Tau ThT inhib: -8%

How did CC1=CC(C)(C)n2c(O)c(N=N)c3cc(C)cc1c32 do in these assays?
TexasRed fluor: -1%; TRb SRC2 PPI: -2%; Tau fluor counter: inconclusive; Tau fibril FP: inconclusive; GoLoco inh red: -2%; Tau ThT inhib: 28µM*

What do the screens show for `Cc1ccc(OCc2nnc(NC(=O)c3ccco3)s2)cc1`?
TexasRed fluor: -4%; TRb SRC2 PPI: -3%; Tau fluor counter: -8%; Tau fibril FP: 5%; GoLoco inh red: -9%; Tau ThT inhib: -10%

What do the screens show for `Cc1ccc(NC(=O)c2cc(=O)c3ccccc3o2)cc1S(=O)(=O)N1CCCCC1`?
TexasRed fluor: -1%; TRb SRC2 PPI: -6%; Tau fluor counter: inconclusive; Tau fibril FP: inconclusive; GoLoco inh red: 14%; Tau ThT inhib: -16%

How did COCCNC(=O)C(C(=O)c1ccc(F)cc1)n1cc(C)ccc1=O (centres undefined) do in these assays?
TexasRed fluor: -1%; TRb SRC2 PPI: 12%; Tau fluor counter: 1%; Tau fibril FP: 6%; GoLoco inh red: 4%; Tau ThT inhib: -5%

Bioassay records (PubChem)
